# Test results published in article PMC5540273 (PLoS ONE, 2017).
# System: CHEK2
# Conditions: concentration: 1 μM, replicates: in singlicate; n = 1
# 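Note: KINOMEscan kinase panel screen.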
row,SMILES,%Inh
1,CN1CCN(CCCNc2nccc(-c3c(-c4ccc(F)cc4)nn4cc(C(F)(F)F)ccc34)n2)CC1 [GW621581],0%
2,C[C@@H]1CC[C@@H](C(=O)Nc2ccccc2)CN1c1cc(-c2ccc3c(N)n[nH]c3c2)nc(N)n1 [GSK2286062],26%
3,Cl.Cl.NCC(NCc1ccc(-c2ccnc3[nH]ccc23)s1)c1ccccc1 (stereo not drawn) [GSK1321565],33%
4,Nc1n[nH]c2cnc(-c3ccccc3)cc12 [SB-642124],0%
5,COc1cccc(NC(=O)NC2CCN(c3ccnc(Nc4cc(OC)c(OC)c(OC)c4)n3)C2)c1 (stereo not drawn) [GSK1379763],54%
6,COc1cccc(C(=O)Nc2cccc(Oc3ccc4nc(NC(=O)C5CC5)cn4n3)c2)c1,0%
7,c1ccc(-c2n[nH]cc2Nc2ccnc3ccccc23)nc1 [GW694077],18%
8,O=C(Nc1cccc(-c2nn3ccccc3c2-c2ccnc(Nc3cccc(C(F)(F)F)c3)n2)c1)c1c(F)cccc1F [GSK292658],0%
9,CSc1cccc2c(-c3ccncn3)c(-c3ccc(F)cc3)nn12 [GW514786],0%
10,COc1ccc(CNC(=O)NC2CCN(c3ccnc(Nc4ccc(F)cc4)n3)CC2)cc1 [GSK1379788],34%
11,COCCOCCOc1cc2ncc3c4ccc(C#N)cc4[nH]c3c2cc1OC,57%
12,FC(F)(F)c1ccc(/C=C/c2cncnc2Nc2ccc3[nH]c(Cc4ccccc4)nc3c2)cc1 [GW709199],18%
13,COc1cc(Nc2nccc(N3CCC(NC(=O)Nc4cccc(C(C)=O)c4)C3)n2)cc(OC)c1OC (stereo not drawn) [GSK1379753],0%
14,O=C(O)C(F)(F)F.O=C(O)C(F)(F)F.O=c1[nH]ccc2nc(N[C@@H]3CCCNC3)nc(Nc3ccc(S(=O)(=O)N4CCOCC4)cc3)c12 [GSK2177277],74%
15,Cc1ccc(C(=O)N2CC[C@@H](O)C2)cc1-n1c(C)cc(OCc2ccc(F)cc2F)c(Br)c1=O,6%
16,Cl.c1ccc(-c2ccc3c(Nc4ccc5[nH]ccc5c4)ccnc3c2)nc1 [GW440138],34%
17,CCCCc1nn2ncccc2c1-c1ccnc(Nc2ccc(N3CCN(C)CC3)cc2)n1 [GW684941],13%

row,SMILES,%Inh
1,COc1ccc(Nc2nccc(NCCNC(=O)c3cc4ccccc4s3)n2)cc1 [GSK1379896],0%
2,COc1ccc(Nc2nccc(N3CCC(NC(=O)Nc4cccc(OC)c4)C3)n2)cc1 (stereo not drawn) [GSK1379742],0%
3,O=C(Nc1ccccc1F)NC1CCN(c2ccnc(Nc3ccc(F)cc3)n2)CC1 [GSK1379800],0%
4,Cn1cc(-c2ccc3c(c2)CCN3C(=O)Cc2cccc(F)c2)c2c(N)ncnc21 [GSK2603358],0%
5,CCc1ccc(-c2ccc3c(c2)-c2c(cnn2C)S(=O)(=O)N3C)cc1,0%
6,COc1cc(Nc2nccc(-c3c(-c4cccc(NC(=O)c5c(F)cccc5F)c4)nn4ccccc34)n2)cc(OC)c1OC [GSK323521],0%
7,O=C(Nc1cccc(Oc2ccc3nc(NC(=O)C4CC4)cn3n2)c1)c1ccccc1C(F)(F)F,11%
8,O=c1[nH]cc(-c2ccc(N3CCOCC3)cc2)c2sc(-c3cn[nH]c3)cc12 [GSK2276055],14%
9,Cc1cccc(Nc2nc(N[C@H]3CCNC3)ncc2C(N)=O)c1.Cl [GSK2197149],71%
10,Nc1ncc(-c2cccnc2)c2scc(-c3ccc4c(c3)CCN4C(=O)Cc3ccccc3)c12 [GSK683281],0%
11,Cl.Cl.NCC(C(=O)Nc1cc(Br)c(-c2ccnc3[nH]ccc23)s1)c1ccccc1 (stereo not drawn) [GSK1269851],0%
12,Fc1ccc(-c2ncn(C3CCNCC3)c2-c2ccnc(Oc3ccc(-c4ccccc4)cc3)n2)cc1 [SB-245391],0%
13,Cl.c1ccc(-c2ccc3c(Nc4ccc5[nH]ncc5c4)ccnc3c2)nc1 [GW440137],14%
14,Cl.NC(=O)c1cccc(Nc2nccc(Nc3ccc(Oc4c(Cl)cccc4Cl)c(Cl)c3)n2)c1 [GW659009],0%
15,O=C(Nc1cccc(-c2nn3ncccc3c2-c2ccnc(Nc3ccccc3)n2)c1)c1c(F)cccc1F [GSK198271],0%
16,COC(=O)Nc1nc2ccc(Oc3ccc(NC(=O)Nc4cc(C(F)(F)F)ccc4F)cc3)cc2n1C.Cl [GW692089],58%
